Screening results as filed in PubChem.
Most compounds without a hit are left out; they make up all but 2.5% or so of the library.
TROY NFkB inh = inhibitors of TROY-dependent NF-kB signaling; Q293 LMP1-TROYcd NF-kB luciferase reporter, 4 h; inhibition, % at 10 µM; 360,000 tested, 0.98% active; AID 1347056;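 active = compounds whose plate-normalised and pattern-corrected inhibition of the luciferase reporter signal at the single screening dose is 50% or more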
TWEAK-Fn14 inh = TWEAK-Fn14 signaling inhibition; TWEAK-stimulated Fn14 reporter cells, luciferase luminescence, 8 h; inhibition, % at 10 µM; 360,000 tested, 2% active; AID 1159606; in the data active = inhibition above about 50%
LGR2 antag = Drosophila LGR2 receptor signaling inhibition; 380,000 tested, 0.35% active; AID 720647; HEK293 LGR2, CRE-luciferase, bursicon-stimulated, 4 h; inhibition, % at 9.99 µM;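 active = drop in luminescence signal, shown as inhibition above about 50% in the replicate tests, limit read from the data, passing the limit was not always enough; inconclusive = probably only some replicates passing the limit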;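 also: agonist challenge used bursicon conditioned medium at about half maximal strength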
EWS-Fli block = inhibitors of EWS/Fli oncoprotein transcriptional activity; A673 NR0B1-luciferase reporter, viability-normalised; inhibition, % at 12.6 µM; 350,000 tested, 0.67% active;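 active = mean inhibition of at least 50% after viability correction, with every replicate also passing that limit; inconclusive = mean reaches 50% but only one of two replicates passes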;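 also: firefly luciferase signal divided by Alamar Blue viability fluorescence both relative to DMSO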
EBV LMP1 NFkB = reduces LMP1-driven NF-kappaB luciferase signal; LMP1-induced NF-kappaB luciferase reporter cells, luminescence; inhibition, % at 12.5 µM; 350,000 tested, 0.69% active; AID 504558; in the data active = inhibition above about 41%; inconclusive = no clear call, values can overlap the other calls;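 also: 0% = neutral control wells and 100% = reference inhibitor control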
An asterisk follows results filed as active; ? = inconclusive; . = no result shown.

SMILES	TROY NFkB inh	TWEAK-Fn14 inh	LGR2 antag	EWS-Fli block	EBV LMP1 NFkB
COc1ccccc1S(=O)(=O)N[C@@H]1CC[C@H](CCNC(=O)C2CCCCC2)O[C@H]1CO	.	.	6	2	.
COc1ccccc1C#Cc1cnc2c(c1)C(=O)N([C@@H](C)CO)C[C@@H](C)[C@@H](CN(C)C(C)=O)O2	.	.	-31	-24	.
CCOC(=O)c1sc(NC(=O)CSc2n[nH]c(-c3ccc(Cl)cc3Cl)n2)c(C#N)c1C	63*	-4	.	.	-2
C[C@H](O)C#Cc1cnc2c(c1)C(=O)N([C@@H](C)CO)C[C@@H](C)[C@H](CN(C)C(=O)CC1CC1)O2	.	.	-43	-3	.
Cc1ccccc1OCC1Cc2c(nc(N)c(C#N)c2N)O1 (stereo not given)	.	58*	.	.	-25
CCOC(=O)Nc1ccc2c(c1)C(=NNC(N)=S)c1ccccc1-2	48	38	83*	16	-12
CCCC#Cc1cnc2c(c1)C(=O)N([C@H](C)CO)C[C@@H](C)[C@@H](CN(C)C(=O)C1CCC1)O2	.	.	4	-7	.
COc1ccc(NC(=O)C2(C)Cc3c(-c4ccc(NC(C)=O)cc4)ccnc3O2)cn1 (stereo not given)	-18	-16	8	-5	.
Cc1ccc(-c2cc3c(nn2)-c2ccccc2C3=O)cc1	75*	96*	92*	84*	65*
CCO[C@@H]1OC(C(=O)NCc2nc3ccccc3[nH]2)=C[C@H](C(C)(C)C)[C@H]1CCCO	2	-5	-8	53*	10
C[C@@H]1CCCCO[C@H](CN(C)CC2CC2)[C@H](C)CN([C@@H](C)CO)C(=O)c2cc(NS(=O)(=O)c3cn(C)cn3)ccc2O1	.	.	9	.	.
CCN(CC)C(=O)Oc1ccc2c(=O)c(-c3ccc(OC)cc3)coc2c1	22	20	-26	-66	-4
O=C(C[C@@H]1C=C[C@@H](NS(=O)(=O)c2ccc(F)cc2)[C@H](CO)O1)NCCc1ccncc1	.	.	5	3	.
C[C@H](CO)N1C[C@H](C)[C@@H](CN(C)S(=O)(=O)c2ccc(F)cc2)Oc2ccc(NC(=O)C3CC3)cc2CC1=O	.	.	22	-8	.
O=C(Nc1ccc(F)c(F)c1)C1CCCCC1	-3	-12	11	-1	49*
COc1ccccc1CNC(=O)C[C@H]1CC[C@H]2[C@H](COc3ccc(NC(=O)Nc4ccc(F)c(F)c4)cc3C(=O)N2C)O1	.	.	21	-2	.
Cc1ccc2nc(-c3ccc(SCC(=O)N4CCc5ccccc54)nc3)[nH]c2c1	-60	53*	-56	-101	-70
CC(=O)Oc1ccc(C(=O)O)cc1OC(C)=O	6	12	13	-8	6
COC(=O)c1ccc(NC(=O)c2cc3sccc3n2C)cc1	-24	56*	.	.	-8
COc1cc(/C=C2/SC(=S)N(Cc3ccccc3)C2=O)cc(Cl)c1O	51*	65*	9	14	11
O=S(=O)(c1ccc(F)cc1)N1CCCCN2[C@H](CO)[C@H](c3ccc(C#CC4CC4)cc3)[C@H]2C1	.	.	10	-1	.
Cc1noc(C)c1NC(=O)N(C)C[C@@H]1Oc2ccc(NC(=O)NC(C)C)cc2C(=O)N([C@@H](C)CO)C[C@@H]1C	.	.	-10	-10	.
CCc1ccc(CNC(=O)c2cc3c(C)nc4ccccc4c3o2)cc1	45	58*	15	13	21
c1ccc(Nc2ncnc3sccc23)cc1	-20	-6	9	-13	-1
COc1ccccc1CNc1nc(Nc2cccc(-c3cnco3)c2)c2sccc2n1	75*	98*	5	3	.
SMILES	TROY NFkB inh	TWEAK-Fn14 inh	LGR2 antag	EWS-Fli block	EBV LMP1 NFkB
CN=c1scc(-c2cccs2)n1/N=C/c1ccc(O)c(O)c1O	89*	87*	-23	26	17
Cc1ccc(/C=N/NC(=O)c2cc3c(ccc4ccccc43)o2)o1	73*	-14	2	-28	7
CN(C)Cc1cn(CC[C@H]2CC[C@@H](NC(=O)Nc3ccccc3F)[C@@H](CO)O2)nn1	.	.	-5	-4	.
Nc1ccc2c(c1)C(=O)c1ccccc1-2	-11	-21	-4	-6	5
O=C1/C(=C/c2ccncc2)CCC/C1=C\c1ccncc1	82*	103*	95*	71*	85*
C[C@@H]1CCCCO[C@@H](CN(C)S(=O)(=O)c2ccc(F)cc2)[C@H](C)CN([C@@H](C)CO)C(=O)c2cc(NC(=O)CCCN(C)C)ccc2O1	.	.	-7	-10	.
Cc1cccc(N2CCN(Cc3cn(C)nc3-c3ccccc3F)CC2)n1	19	19	16	59*	10
Nc1cc2c(cc1Cl)-c1ccccc1C2	-50	-66	-100	-27	-11
O=C1CC(c2ccc(O)c(O)c2)Oc2cc(O)cc(O)c21 (stereo not given)	-40	3	14	19	-3
CC(=O)N1[C@@H]2c3ccc(-c4ccccc4)c(=O)n3C[C@H]1[C@H](CO)[C@H]2C(=O)N1CCCCC1	.	.	-10	1	.
CN=C1S/C(=C\c2ccc(O)c(OC)c2)C(=O)N1C	-40	-50	-58	-27	.
CCCCn1c(NC(=O)c2ccco2)c(S(=O)(=O)c2ccc(C)cc2)c2nc3ccccc3nc21	66*	72*	1	3	9
Cc1ccc(C(=O)c2no[n+]([O-])c2C(=O)c2ccc(C)cc2)cc1	-9	53*	-14	?	1
C/C(=N/Nc1ccc(C(=O)c2c(C)cc3ccccn23)cc1[N+](=O)[O-])c1ccc(O)cc1	14	53*	1	18	-2
COc1ccc(S(=O)(=O)NCC(c2cccnc2)N2CCN(c3ccccc3)CC2)cc1C (stereo not given)	-14	29	0	.	7
CCN(C[C@@H]1[C@@H](c2ccccc2)[C@H](CO)N1CC1CC1)C(C)=O	.	.	-1	-1	.
Cc1ccc(S(=O)(=O)N(C)C[C@H]2Oc3c(NS(=O)(=O)c4ccc(Cl)cc4)cccc3C(=O)N([C@@H](C)CO)C[C@H]2C)cc1	.	.	-20	-4	.
O=C(NCCN1CCOCC1)c1ccc(Cl)c(S(=O)(=O)N2CCCCCC2)c1	.	66*	.	.	9
COC(=O)c1cnc(Oc2ccc(NC(=O)NC(=O)c3c(OC)cccc3OC)cc2)cc1C(F)(F)F	18	-13	4	52*	8
O=C(Nc1ccc2c(c1)OCCO2)C(c1cc2ccccc2o1)N1CCC(Cc2ccccc2)CC1 (stereo not given)	85*	90*	14	-34	.
O=C(c1ccc(S(=O)(=O)c2ccccc2Cl)c([N+](=O)[O-])c1)N1CCCCCC1	25	66*	4	.	10
CC1CCN(C(=O)COC(=O)c2cccs2)CC1	3	58*	12	-4	-12
COc1cccc(/C=N/Nc2ncnc3c2ncn3Cc2ccccc2)c1O	7	10	10	14	78*
Cc1ccc(S(=O)(=O)NCCn2nc(C)cc2C)cc1	0	91*	2	2	6
